Test [1] in a line: antimalarial activity against Dd2 strain (AID 2302;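 active means growth inhibition above 50% at the single 2 µM test dose, taken to imply half-maximal potency below 2 µM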;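 further: 0% = DMSO untreated growth and 100% = chloroquine plus artemisinin killed control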). The settings on record: P. falciparum Dd2 in RBCs, LDH growth readout, 72 h; at 2 µM; hits give high values.
Test [2] in a line: HepG2 cytotoxicity, primary screen, cytotoxicity control for P. falciparum antimalarial project, cell-based, ATP luminescence (AID 2303;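 active means inhibition above 50%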;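 further: 0% = DMSO wells and 100% = digitonin-killed cells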). Conditions: HepG2 viability, 24-48 h, at 10 µM, hits give high values.
The target in test [3] is L-lactate dehydrogenase (Plasmodium falciparum (isolate CDC / Honduras)) (UniProt Q27743). The test is described as follows: PfLDH activity inhibition – cell lysate, 3D7 strain, counter-screen for P. falciparum growth inhibition project (AID 2304).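 Further: 0% = vehicle and 100% = reference inhibitor.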 Conditions: P. falciparum 3D7 crude extract, LDH APAD/NBT absorbance; at 2 µM; hits give high values. A general note: A counterscreen serves to expose hits that act by an unwanted route or on another target.

The nature of test [4]: inhibition of 3D7 malaria parasite growth – strain 3D7 (AID 2306).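 Further: 0% = DMSO wells and 100% = chloroquine plus artemisinin control wells.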 The settings on record: P. falciparum 3D7 erythrocytic growth, LDH absorbance, 72 h; at 2 µM; hits give high values.
For test [5], the target named is Calcium-dependent protein kinase 1 (Plasmodium falciparum (isolate 3D7)) (UniProt P62344). Kind of test: PfCDPK1 kinase inhibitors, biochemical, TCAMS library (AID 1159585; cut-off not given, nearly all actives have IC50 up to about 0.98 µM;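 further: inhibitors leave more ATP so luminescence rises with inhibition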). Conditions: recombinant PfCDPK1, Kinase-Glo ATP depletion luminescence. (In Kinase-Glo more light means more ATP remaining.)
Test [6] deals with Plasmodium falciparum protein kinase 6 (PK6, PF3D7_1337100) (UniProt Q8IDW1). The test is described as follows: PfPK6 kinase inhibitors, biochemical, TCAMS library (AID 1159586). The settings on record: recombinant PfPK6, Kinase-Glo ATP depletion luminescence.
Test [7] addresses Protein kinase 7 (PK7), Plasmodium falciparum 3D7 (PF3D7_0213400) (UniProt Q7YTF7). The test is described as follows: inhibition of Plasmodium PK7 catalytic activity – biochemical, TCAMS antimalarial set, Kinase-Glo luminescence (AID 1159587). The settings on record: recombinant PfPK7, Kinase-Glo ATP depletion luminescence.
The target in test [8] is Calcium-dependent protein kinase 4 (Plasmodium falciparum (isolate 3D7)) (UniProt Q8IBS5). The test is described as follows: PfCDPK4 kinase inhibitors, biochemical, TCAMS library (AID 1159588; cut-off not given, nearly all actives have IC50 up to about 0.91 µM). Conditions: recombinant PfCDPK4, Kinase-Glo ATP depletion luminescence.

Each structure is given as a SMILES string. Values without a mark were called inactive. For some of these results: Results with a measured potency or affinity are listed apart. The source made the active and inactive calls. Unless noted, how the calls were made is not given here.

Chain of Protein kinase 7 (PK7), Plasmodium falciparum 3D7 (PF3D7_0213400) (Q7YTF7 1-343): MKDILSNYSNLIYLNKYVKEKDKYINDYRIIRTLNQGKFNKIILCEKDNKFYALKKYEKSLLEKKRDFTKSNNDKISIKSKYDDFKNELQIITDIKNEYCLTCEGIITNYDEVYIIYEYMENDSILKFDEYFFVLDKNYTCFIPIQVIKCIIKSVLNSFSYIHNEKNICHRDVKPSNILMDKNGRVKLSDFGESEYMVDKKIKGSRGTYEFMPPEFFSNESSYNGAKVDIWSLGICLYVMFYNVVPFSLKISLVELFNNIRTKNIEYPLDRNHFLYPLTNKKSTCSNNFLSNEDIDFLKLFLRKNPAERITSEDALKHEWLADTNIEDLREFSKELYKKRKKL
Chain of Calcium-dependent protein kinase 1 (Plasmodium falciparum (isolate 3D7)) (P62344 whole entry, looked up): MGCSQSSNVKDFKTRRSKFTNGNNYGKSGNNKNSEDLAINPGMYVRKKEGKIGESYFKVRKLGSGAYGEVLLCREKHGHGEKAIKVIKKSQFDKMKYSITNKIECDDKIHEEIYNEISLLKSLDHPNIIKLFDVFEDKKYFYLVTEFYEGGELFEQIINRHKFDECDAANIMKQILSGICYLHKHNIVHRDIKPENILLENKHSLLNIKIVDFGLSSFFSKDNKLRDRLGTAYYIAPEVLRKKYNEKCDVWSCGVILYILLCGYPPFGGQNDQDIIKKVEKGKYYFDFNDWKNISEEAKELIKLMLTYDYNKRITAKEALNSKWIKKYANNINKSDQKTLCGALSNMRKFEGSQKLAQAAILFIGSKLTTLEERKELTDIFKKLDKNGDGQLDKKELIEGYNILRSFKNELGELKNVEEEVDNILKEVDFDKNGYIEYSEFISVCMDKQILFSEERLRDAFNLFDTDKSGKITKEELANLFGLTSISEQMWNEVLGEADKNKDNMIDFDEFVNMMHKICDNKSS
Chain of L-lactate dehydrogenase (Plasmodium falciparum (isolate CDC / Honduras)) (Q27743 whole entry, looked up): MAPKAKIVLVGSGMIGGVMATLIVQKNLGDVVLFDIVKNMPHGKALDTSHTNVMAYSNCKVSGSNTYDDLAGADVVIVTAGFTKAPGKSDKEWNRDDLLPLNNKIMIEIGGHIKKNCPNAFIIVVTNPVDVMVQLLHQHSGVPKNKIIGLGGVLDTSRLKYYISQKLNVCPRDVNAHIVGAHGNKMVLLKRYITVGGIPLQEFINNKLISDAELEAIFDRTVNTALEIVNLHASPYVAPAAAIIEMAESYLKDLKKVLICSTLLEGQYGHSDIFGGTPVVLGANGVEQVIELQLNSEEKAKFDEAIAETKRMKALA
Chain of Plasmodium falciparum protein kinase 6 (PK6, PF3D7_1337100) (Q8IDW1 1-305): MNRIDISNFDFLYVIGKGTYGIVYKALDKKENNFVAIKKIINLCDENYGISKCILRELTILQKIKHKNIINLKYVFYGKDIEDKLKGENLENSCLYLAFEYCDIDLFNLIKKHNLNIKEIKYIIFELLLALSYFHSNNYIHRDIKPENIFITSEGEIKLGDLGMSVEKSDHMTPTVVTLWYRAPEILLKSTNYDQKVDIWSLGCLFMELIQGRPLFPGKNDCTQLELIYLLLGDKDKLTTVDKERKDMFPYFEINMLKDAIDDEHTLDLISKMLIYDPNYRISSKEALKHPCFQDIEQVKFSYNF
Chain of Calcium-dependent protein kinase 4 (Plasmodium falciparum (isolate 3D7)) (Q8IBS5 whole entry, looked up): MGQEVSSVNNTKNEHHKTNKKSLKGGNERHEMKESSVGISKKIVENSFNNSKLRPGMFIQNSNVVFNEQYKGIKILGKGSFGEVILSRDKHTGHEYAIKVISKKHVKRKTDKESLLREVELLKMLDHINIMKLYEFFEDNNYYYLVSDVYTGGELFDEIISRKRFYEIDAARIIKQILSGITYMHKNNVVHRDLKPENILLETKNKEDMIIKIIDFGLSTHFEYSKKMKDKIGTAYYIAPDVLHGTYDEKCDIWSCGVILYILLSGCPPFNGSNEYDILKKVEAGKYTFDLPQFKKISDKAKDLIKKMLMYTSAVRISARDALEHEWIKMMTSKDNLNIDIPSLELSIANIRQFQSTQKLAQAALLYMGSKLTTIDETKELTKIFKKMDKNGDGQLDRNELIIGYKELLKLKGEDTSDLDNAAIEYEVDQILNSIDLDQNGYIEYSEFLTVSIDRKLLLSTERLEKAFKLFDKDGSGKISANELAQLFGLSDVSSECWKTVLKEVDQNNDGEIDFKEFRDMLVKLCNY

By inhibition is commonly meant the relative decrease from the control value, in per cent. On to `COc1ccc(CN(C)CCCc2ccc(NC(=O)c3cccc4c(=O)c5ccccc5[nH]c34)cc2)cc1OC`, for which the growth inhibition in test [1] is 54% (active); in test [4], 99% (active). Further, the inhibition in test [2] is 77% (active); in test [3] it was -1%. Besides, the outcome in test [5], in test [6], in test [7] and in test [8] was inactive.
Consider `CC(=O)N/N=C/[C@H](CCc1ccccc1)NC(=O)[C@H](CC(C)C)NC(=O)c1ccc(F)cc1`, for which the growth inhibition in test [1] is 86% (active); in test [4], 95% (active). In addition, the inhibition in test [2] was 2%; in test [3] it was -4%. Further, the result in test [5], in test [6], in test [7] and in test [8] was inactive.
With `CN1CCN(c2ccc(CNc3ccc4ncc(-c5cccc(OC(F)(F)F)c5)n4n3)cc2)CC1`, the growth inhibition in test [1] was 78% (active); in test [4] it was 89% (active). The inhibition was 25% in test [2] and 3% in test [3]. The result in test [5], in test [6], in test [7] and in test [8] was inactive.
In the case of `COC(=O)c1c(C#N)c(OC)cc(O)c1CSC[C@@H](CN1CCCCC1)Nc1nc(-c2ccc([N+](=O)[O-])cc2)cs1`, the values for the growth inhibition in test [1] and in test [4] were 77% (active) and 101% (active), respectively. The inhibition is 8% in test [2] and -3% in test [3]. For the same compound, the result in test [5], in test [6], in test [7] and in test [8] was inactive.
Take `Cc1ccc2nc(/N=C(\N)NC(=O)NC3CCCCC3)nc(C)c2c1`: the results for the growth inhibition in test [1] and in test [4] were 94% (active) and 99% (active), respectively. Also, the inhibition was 8% in test [2] and 0% in test [3]. The result in test [5], in test [6], in test [7] and in test [8] was inactive.
Take `CC(Nc1ncc(-c2ccsc2)c(-c2nccs2)n1)c1ccc2c(c1)OCCO2` (stereo not given): the results for the growth inhibition in test [1] and in test [4] were 66% (active) and 81% (active), respectively. Moreover, the inhibition is 14% in test [2] and 2% in test [3]. Besides, the outcome in test [5], in test [6], in test [7] and in test [8] was inactive.
For `CN(C)c1ccc(-c2csc(C(=O)NC3CCCCN(CCC(C)(C)C)C3)c2)cc1` (stereo not given), the growth inhibition was 68% (active) in test [1] and 91% (active) in test [4]. Also, the results for the inhibition in test [2] and in test [3] were 10% and 4%, respectively. Besides, the result in test [5], in test [6], in test [7] and in test [8] was inactive.
As for `O=C(Nc1cccc(CN2CCCN(Cc3cccc(O)c3)CC2)c1)c1ccc2ccccc2c1`, the results for the growth inhibition in test [1] and in test [4] were 42% and 97% (active), respectively. Moreover, the inhibition in test [2] was 21%; in test [3] it was -4%. The result in test [5], in test [6], in test [7] and in test [8] was inactive.
Take `Oc1ccc(CCNCCCCCCNCCc2ccc(Cl)c3ccccc23)cc1O`: the growth inhibition was 1% in test [1] and 99% (active) in test [4]. In addition, the figures for the inhibition in test [2] and in test [3] were 22% and -4%, respectively. Also, the outcome in test [5], in test [6], in test [7] and in test [8] was inactive.
Turning to `Nc1nc2ccc(S(=O)(=O)Nc3ccc(C(=O)N[C@@H](CCC(=O)O)C(=O)O)c(F)c3)cc2c(=O)[nH]1`, the growth inhibition in test [1] is 16%; in test [4], 97% (active). Further, the inhibition in test [2] is 37%; in test [3], 4%. Besides, the outcome in test [5], in test [6], in test [7] and in test [8] was inactive.
Regarding `OC1CCCN(Cc2cccc(-c3ccc(-c4nc5ccc(F)cc5[nH]4)cc3)c2)C1` (stereo not given), the growth inhibition in test [1] is 42%; in test [4], 101% (active). Further, the inhibition in test [2] is 16%; in test [3], -4%. Also, the outcome in test [5], in test [6], in test [7] and in test [8] was inactive.
As for `O=C(Nc1cccc(CN2CCCN(Cc3cccc(Cl)c3)CC2)c1)c1ccc(Cl)c(Cl)c1`, the results for the growth inhibition in test [1] and in test [4] were 17% and 89% (active), respectively. In addition, the inhibition in test [2] was 18%; in test [3], -1%. In addition, the outcome in test [5], in test [6], in test [7] and in test [8] was inactive.
For the compound `Cc1ccc(OC2CCN(CCCCC3(C)C(=O)Nc4ccccc43)CC2)cc1` (stereo not given), the growth inhibition in test [1] was 2%; in test [4] it was 100% (active). The results for the inhibition in test [2] and in test [3] were 63% (active) and -3%, respectively. In addition, the result in test [5], in test [6], in test [7] and in test [8] was inactive.
`C=CCCCNCC(NCCCNc1cc(=O)c2ccccc2[nH]1)c1cc(Br)cc(Br)c1` (stereo not given): the growth inhibition in test [1] was 19%; in test [4], 94% (active). The inhibition was -3% in test [2] and -1% in test [3]. The outcome in test [5], in test [6], in test [7] and in test [8] was inactive.
`CN1CCC(N2CCN(Cc3ccc(-c4cccc(-c5nc6ccccc6[nH]5)c4)cc3)CC2)CC1`: the growth inhibition in test [1] is 100% (active); in test [4], 99% (active). For the same compound, the inhibition was 48% in test [2] and -1% in test [3]. Besides, the result in test [5], in test [6], in test [7] and in test [8] was inactive.
On to `O=C1OC(c2ccccc2)(c2ccccc2)CN1CC1CCN(Cc2ccc(O)c(Cl)c2)CC1`, for which the growth inhibition in test [1] was 90% (active); in test [4] it was 98% (active). Further, the values for the inhibition in test [2] and in test [3] were 26% and -1%, respectively. Further, the outcome in test [5], in test [6], in test [7] and in test [8] was inactive.
Take `c1ccc2c(c1)CN(CC1CCOCC1)CC1(CCN(Cc3c[nH]c4cnccc34)CC1)O2`: the growth inhibition in test [1] was 7%; in test [4] it was 99% (active). For the same compound, the inhibition in test [2] is 21%; in test [3] it was -3%. Moreover, the outcome in test [5], in test [6], in test [7] and in test [8] was inactive.
Turning to `Cc1nccn1Cc1cc(C(C)(C)C)c(O)c(C(C)(C)C)c1`, the values for the growth inhibition in test [1] and in test [4] were -4% and 99% (active), respectively. Moreover, the results for the inhibition in test [2] and in test [3] were 8% and -5%, respectively. Also, the outcome in test [5], in test [6], in test [7] and in test [8] was inactive.
For the compound `O=C(Nc1cc(Cl)cc(Cl)c1)Nc1ccccc1C(=O)NC1CCCCC1`, the growth inhibition in test [1] was 100% (active); in test [4], 101% (active). In addition, the inhibition in test [2] is 12%; in test [3] it was 4%. Further, the outcome in test [5], in test [6], in test [7] and in test [8] was inactive.
Regarding `CC(CN(C)C)C(=O)Nc1cccc(-c2cccc(-c3nc4ccccc4[nH]3)c2)c1` (stereo not given), the growth inhibition in test [1] was 25%; in test [4] it was 94% (active). Further, the inhibition is 42% in test [2] and -5% in test [3]. The outcome in test [5], in test [6], in test [7] and in test [8] was inactive.

The values are drawn from PubChem BioAssay.
